Assays:
[1] = biological target: T1, Mitogen-activated protein kinase 12 (Homo sapiens) (UniProt P53778); conditions: at 1 µM;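 further: values are averaged p38gamma kinase inhibition readings, compounds tested at 1 µM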
T1 sequence (whole entry): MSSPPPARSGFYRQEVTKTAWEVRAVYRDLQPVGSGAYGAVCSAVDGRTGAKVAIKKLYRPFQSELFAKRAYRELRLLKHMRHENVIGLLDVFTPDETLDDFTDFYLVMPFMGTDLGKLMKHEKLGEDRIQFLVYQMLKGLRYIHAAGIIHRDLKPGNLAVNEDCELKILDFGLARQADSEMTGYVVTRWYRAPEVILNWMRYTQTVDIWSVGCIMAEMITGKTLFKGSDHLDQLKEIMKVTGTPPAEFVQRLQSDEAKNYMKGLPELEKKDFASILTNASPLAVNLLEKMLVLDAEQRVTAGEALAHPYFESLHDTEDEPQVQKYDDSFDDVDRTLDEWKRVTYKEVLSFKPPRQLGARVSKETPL

[2] = biological target: SRSF protein kinase 1 (Homo sapiens) (UniProt Q96SB4); conditions: at 0.1 µM
[3] = biological target: SRSF protein kinase 1 (Homo sapiens) (UniProt Q96SB4); conditions: at 1 µM
[4] = biological target: Phosphatidylinositol 4,5-bisphosphate 3-kinase catalytic subunit alpha isoform (Homo sapiens) (UniProt P42336); conditions: at 0.1 µM
[5] = biological target: Phosphatidylinositol 4,5-bisphosphate 3-kinase catalytic subunit alpha isoform (Homo sapiens) (UniProt P42336); conditions: at 1 µM
[6] = biological target: T2, Phosphatidylinositol 4,5-bisphosphate 3-kinase catalytic subunit delta isoform (Homo sapiens) (UniProt O00329); conditions: at 0.1 µM
T2 sequence (whole entry): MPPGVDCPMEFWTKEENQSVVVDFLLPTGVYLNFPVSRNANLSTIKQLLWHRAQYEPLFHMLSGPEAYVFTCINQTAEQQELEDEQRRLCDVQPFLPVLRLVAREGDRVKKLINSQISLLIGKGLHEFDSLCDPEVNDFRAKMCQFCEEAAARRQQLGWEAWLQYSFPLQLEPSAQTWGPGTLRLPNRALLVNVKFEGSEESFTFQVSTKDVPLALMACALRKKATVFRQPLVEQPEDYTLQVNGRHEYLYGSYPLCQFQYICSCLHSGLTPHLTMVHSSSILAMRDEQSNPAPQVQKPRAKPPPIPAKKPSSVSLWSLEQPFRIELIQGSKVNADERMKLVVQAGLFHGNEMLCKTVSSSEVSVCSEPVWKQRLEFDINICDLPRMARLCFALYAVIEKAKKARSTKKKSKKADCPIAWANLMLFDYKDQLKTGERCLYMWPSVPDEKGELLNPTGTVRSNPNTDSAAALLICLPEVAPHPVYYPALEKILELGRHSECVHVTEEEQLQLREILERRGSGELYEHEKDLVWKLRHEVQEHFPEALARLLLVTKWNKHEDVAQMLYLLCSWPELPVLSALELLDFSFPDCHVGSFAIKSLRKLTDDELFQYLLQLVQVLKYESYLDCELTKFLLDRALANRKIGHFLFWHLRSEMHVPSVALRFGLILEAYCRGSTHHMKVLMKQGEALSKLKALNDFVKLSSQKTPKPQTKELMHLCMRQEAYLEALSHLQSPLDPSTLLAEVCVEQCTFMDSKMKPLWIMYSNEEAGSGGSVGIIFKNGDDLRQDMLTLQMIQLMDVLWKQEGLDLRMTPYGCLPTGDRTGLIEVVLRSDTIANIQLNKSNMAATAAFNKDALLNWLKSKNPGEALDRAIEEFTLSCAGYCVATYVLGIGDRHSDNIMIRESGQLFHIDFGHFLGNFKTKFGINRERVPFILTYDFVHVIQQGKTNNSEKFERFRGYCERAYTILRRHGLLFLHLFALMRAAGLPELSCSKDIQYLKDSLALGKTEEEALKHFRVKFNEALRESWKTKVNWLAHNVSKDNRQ

[7] = biological target: T2, Phosphatidylinositol 4,5-bisphosphate 3-kinase catalytic subunit delta isoform (Homo sapiens); conditions: at 1 µM
[8] = biological target: Phosphatidylinositol 4-kinase beta (Homo sapiens) (UniProt Q9UBF8); conditions: at 0.1 µM
[9] = biological target: Phosphatidylinositol 4-kinase beta (Homo sapiens) (UniProt Q9UBF8); conditions: at 1 µM
[10] = biological target: Sphingosine kinase 1 (Homo sapiens) (UniProt Q9NYA1); conditions: at 0.1 µM
[11] = biological target: Sphingosine kinase 1 (Homo sapiens) (UniProt Q9NYA1); conditions: at 1 µM
[12] = biological target: T3, Sphingosine kinase 2 (Homo sapiens) (UniProt Q9NRA0); conditions: at 0.1 µM
T3 sequence (whole entry): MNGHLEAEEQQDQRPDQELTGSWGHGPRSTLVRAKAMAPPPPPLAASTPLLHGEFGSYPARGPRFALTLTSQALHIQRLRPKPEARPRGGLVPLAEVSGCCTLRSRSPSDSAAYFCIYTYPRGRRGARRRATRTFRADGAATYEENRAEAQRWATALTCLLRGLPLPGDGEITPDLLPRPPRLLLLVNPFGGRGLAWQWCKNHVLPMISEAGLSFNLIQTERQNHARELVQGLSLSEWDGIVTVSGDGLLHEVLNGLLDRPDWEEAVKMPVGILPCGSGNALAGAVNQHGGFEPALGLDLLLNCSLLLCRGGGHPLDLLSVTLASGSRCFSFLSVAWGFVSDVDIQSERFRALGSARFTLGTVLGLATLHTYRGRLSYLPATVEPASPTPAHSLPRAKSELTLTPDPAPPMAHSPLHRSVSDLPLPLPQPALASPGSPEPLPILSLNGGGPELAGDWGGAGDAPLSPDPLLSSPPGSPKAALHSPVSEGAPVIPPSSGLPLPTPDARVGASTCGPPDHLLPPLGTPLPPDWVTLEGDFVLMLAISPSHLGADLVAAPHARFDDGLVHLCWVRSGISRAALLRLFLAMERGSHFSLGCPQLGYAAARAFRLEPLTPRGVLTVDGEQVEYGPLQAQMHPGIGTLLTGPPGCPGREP

[13] = biological target: T3, Sphingosine kinase 2 (Homo sapiens); conditions: at 1 µM
[14] = biological target: Casein kinase II subunit alpha (Homo sapiens) (UniProt P68400); conditions: at 0.1 µM
[15] = biological target: Casein kinase II subunit alpha (Homo sapiens) (UniProt P68400); conditions: at 1 µM
[16] = biological target: T4, Inhibitor of nuclear factor kappa-B kinase subunit alpha (Homo sapiens) (UniProt O15111); conditions: at 0.1 µM
T4 sequence (whole entry): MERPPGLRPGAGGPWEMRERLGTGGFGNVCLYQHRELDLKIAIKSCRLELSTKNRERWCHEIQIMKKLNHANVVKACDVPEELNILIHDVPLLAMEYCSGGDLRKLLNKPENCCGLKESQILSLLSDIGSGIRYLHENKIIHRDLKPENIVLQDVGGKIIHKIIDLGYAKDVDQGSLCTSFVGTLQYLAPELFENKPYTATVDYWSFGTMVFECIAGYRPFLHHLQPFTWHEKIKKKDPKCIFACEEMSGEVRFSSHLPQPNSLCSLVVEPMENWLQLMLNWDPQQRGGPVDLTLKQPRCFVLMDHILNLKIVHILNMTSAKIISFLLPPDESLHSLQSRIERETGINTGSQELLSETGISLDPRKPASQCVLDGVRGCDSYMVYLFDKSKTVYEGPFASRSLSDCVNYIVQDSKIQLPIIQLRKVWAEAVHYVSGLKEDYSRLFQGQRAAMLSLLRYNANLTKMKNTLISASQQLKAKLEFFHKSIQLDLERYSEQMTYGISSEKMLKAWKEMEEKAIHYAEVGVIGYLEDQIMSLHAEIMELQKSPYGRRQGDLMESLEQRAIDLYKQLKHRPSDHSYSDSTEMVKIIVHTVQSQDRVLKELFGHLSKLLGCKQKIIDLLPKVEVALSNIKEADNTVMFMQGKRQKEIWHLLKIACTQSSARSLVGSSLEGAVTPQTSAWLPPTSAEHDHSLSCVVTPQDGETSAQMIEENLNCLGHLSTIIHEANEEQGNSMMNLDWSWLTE

[17] = biological target: T4, Inhibitor of nuclear factor kappa-B kinase subunit alpha (Homo sapiens); conditions: at 1 µM
[18] = biological target: T5, Inhibitor of nuclear factor kappa-B kinase subunit beta (Homo sapiens) (UniProt O14920); conditions: at 0.1 µM
T5 sequence (whole entry): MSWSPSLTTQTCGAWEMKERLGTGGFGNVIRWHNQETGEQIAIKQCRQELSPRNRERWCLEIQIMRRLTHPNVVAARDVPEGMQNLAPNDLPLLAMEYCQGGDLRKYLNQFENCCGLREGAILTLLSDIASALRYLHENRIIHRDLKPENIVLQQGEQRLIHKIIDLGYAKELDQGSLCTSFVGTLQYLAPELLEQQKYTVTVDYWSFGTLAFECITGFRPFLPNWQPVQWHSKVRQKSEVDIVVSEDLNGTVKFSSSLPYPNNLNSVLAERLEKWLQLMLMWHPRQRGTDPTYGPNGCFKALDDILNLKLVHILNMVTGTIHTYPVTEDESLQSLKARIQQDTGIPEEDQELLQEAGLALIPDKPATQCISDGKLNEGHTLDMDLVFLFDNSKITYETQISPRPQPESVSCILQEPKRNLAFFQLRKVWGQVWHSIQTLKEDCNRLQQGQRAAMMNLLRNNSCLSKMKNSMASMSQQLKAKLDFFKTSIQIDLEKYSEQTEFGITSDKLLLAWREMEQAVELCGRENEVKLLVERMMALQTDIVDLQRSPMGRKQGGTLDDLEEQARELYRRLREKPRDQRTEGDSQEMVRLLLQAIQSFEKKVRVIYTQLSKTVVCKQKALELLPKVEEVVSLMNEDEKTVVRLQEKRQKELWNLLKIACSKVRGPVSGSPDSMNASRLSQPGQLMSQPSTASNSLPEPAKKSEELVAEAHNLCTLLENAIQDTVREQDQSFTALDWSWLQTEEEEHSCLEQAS

[19] = biological target: T5, Inhibitor of nuclear factor kappa-B kinase subunit beta (Homo sapiens); conditions: at 1 µM
[20] = biological target: T6, Inhibitor of nuclear factor kappa-B kinase subunit epsilon (Homo sapiens) (UniProt Q14164); conditions: at 0.1 µM;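 further: mean inhibition of IKKε reported, from the GSK PKIS dataset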
T6 sequence (whole entry): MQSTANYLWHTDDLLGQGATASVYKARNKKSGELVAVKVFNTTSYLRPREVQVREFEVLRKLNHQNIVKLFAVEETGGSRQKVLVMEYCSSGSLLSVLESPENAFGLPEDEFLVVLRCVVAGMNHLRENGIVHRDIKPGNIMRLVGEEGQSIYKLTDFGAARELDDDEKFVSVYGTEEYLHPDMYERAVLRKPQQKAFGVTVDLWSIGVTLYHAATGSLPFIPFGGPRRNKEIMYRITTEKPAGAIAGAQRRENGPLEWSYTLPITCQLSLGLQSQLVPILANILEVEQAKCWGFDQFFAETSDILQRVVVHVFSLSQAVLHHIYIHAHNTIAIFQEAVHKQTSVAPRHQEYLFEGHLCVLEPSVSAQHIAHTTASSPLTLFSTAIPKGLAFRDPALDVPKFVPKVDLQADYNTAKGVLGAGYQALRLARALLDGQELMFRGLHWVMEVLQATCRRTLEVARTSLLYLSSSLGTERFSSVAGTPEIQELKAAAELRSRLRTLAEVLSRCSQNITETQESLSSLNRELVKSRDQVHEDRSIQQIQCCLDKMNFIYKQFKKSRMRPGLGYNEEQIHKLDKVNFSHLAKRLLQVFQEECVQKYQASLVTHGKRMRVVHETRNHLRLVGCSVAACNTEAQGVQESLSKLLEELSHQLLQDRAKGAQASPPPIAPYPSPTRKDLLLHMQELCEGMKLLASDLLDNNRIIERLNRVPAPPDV

Sequence of Phosphatidylinositol 4-kinase beta (Homo sapiens) (Q9UBF8 2-816 limits assumed): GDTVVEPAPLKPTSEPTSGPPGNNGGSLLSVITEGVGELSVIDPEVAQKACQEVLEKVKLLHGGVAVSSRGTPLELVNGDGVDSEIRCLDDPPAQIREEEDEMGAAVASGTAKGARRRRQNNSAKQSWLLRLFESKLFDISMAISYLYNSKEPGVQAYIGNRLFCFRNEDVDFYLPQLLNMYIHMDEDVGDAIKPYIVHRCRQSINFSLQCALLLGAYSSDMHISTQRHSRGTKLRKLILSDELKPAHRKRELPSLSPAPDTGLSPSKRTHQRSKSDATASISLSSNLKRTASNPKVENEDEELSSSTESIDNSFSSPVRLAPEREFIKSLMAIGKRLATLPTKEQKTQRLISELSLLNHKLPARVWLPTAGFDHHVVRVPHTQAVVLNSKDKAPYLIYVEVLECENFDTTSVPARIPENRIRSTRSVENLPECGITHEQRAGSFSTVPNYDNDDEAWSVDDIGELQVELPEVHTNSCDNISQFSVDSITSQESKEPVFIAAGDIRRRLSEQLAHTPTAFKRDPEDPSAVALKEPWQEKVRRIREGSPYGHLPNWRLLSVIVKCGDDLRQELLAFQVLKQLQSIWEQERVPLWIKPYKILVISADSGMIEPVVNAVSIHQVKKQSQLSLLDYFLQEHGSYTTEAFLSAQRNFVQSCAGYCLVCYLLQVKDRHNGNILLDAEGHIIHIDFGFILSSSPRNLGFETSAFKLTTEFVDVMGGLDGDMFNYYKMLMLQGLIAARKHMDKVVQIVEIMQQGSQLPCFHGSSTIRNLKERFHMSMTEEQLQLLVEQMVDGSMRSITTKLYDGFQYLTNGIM
Sequence of SRSF protein kinase 1 (Homo sapiens) (Q96SB4 whole entry, canonical isoform): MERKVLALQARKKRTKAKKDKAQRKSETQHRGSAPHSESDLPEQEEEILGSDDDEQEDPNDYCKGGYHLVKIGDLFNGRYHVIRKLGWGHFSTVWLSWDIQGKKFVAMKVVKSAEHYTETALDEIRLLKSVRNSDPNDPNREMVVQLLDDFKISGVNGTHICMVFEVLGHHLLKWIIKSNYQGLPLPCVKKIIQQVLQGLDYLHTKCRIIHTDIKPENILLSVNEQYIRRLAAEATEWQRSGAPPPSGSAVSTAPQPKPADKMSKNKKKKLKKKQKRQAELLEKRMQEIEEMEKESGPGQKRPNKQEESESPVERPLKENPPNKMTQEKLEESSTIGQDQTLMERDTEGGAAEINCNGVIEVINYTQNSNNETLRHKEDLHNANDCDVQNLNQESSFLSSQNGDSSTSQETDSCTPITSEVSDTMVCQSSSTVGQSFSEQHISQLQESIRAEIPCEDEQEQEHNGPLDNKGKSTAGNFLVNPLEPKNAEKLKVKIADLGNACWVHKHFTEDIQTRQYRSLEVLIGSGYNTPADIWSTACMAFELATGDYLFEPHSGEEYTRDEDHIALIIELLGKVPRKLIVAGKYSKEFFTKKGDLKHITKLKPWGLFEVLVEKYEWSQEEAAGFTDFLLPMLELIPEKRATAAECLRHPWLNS
Sequence of Phosphatidylinositol 4,5-bisphosphate 3-kinase catalytic subunit alpha isoform (Homo sapiens) (P42336 whole entry, canonical isoform): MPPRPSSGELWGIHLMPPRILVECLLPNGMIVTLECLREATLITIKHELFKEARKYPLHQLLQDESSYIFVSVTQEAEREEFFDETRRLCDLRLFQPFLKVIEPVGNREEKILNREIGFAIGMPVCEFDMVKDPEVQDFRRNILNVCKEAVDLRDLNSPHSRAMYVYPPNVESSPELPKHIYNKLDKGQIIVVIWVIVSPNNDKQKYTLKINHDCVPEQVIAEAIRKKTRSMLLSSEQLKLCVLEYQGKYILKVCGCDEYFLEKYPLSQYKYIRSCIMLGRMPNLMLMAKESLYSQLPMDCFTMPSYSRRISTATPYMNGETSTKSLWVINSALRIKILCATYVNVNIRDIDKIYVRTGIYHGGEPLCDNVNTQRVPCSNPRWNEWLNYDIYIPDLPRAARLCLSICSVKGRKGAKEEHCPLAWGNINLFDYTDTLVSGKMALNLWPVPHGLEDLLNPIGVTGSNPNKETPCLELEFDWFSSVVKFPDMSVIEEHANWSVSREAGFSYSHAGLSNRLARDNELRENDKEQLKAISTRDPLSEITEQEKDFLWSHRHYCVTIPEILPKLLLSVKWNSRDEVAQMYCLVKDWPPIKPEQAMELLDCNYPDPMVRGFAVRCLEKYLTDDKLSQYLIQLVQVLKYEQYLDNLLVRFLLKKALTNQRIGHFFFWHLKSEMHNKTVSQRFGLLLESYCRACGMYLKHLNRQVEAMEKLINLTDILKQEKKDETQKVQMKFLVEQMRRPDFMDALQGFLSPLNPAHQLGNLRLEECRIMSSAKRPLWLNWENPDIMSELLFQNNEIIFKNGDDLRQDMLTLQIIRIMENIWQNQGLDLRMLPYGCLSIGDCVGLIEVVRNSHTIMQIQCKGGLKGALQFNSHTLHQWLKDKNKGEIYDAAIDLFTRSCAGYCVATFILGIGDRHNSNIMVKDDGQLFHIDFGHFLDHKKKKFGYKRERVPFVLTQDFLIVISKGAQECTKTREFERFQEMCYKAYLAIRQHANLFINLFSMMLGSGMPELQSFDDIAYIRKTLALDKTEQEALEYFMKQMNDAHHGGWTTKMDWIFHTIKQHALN
Sequence of Casein kinase II subunit alpha (Homo sapiens) (P68400 whole entry, looked up): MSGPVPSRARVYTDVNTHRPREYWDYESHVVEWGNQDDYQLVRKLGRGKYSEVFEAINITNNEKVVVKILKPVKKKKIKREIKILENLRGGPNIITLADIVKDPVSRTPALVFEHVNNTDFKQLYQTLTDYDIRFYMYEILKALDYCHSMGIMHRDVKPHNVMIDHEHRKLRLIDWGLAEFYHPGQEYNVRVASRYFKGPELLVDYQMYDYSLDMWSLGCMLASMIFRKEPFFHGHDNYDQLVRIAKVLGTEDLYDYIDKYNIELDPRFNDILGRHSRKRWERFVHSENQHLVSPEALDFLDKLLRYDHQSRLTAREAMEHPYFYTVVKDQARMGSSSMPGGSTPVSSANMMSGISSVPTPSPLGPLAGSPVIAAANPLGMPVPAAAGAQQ
Sequence of Sphingosine kinase 1 (Homo sapiens) (Q9NYA1 whole entry): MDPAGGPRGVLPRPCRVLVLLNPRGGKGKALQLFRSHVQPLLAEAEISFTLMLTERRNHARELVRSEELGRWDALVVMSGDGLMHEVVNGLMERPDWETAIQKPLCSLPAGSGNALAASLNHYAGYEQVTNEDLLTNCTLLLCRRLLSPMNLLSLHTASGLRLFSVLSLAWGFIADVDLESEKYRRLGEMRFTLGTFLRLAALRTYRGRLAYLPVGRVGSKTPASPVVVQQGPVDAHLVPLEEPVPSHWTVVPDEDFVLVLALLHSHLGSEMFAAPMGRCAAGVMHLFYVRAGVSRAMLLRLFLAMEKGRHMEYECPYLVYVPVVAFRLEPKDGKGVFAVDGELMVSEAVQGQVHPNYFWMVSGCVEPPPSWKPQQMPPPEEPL

Structure (SMILES)	inhibition [1]	inhibition [2]	inhibition [3]	inhibition [4]	inhibition [5]	inhibition [6]	inhibition [7]	inhibition [8]	inhibition [9]	inhibition [10]	inhibition [11]	inhibition [12]	inhibition [13]	inhibition [14]	inhibition [15]	inhibition [16]	inhibition [17]	inhibition [18]	inhibition [19]	inhibition [20]
CCn1c(-c2nonc2N)nc2c(C#CC(C)(C)O)nc(OC[C@H](N)c3ccccc3)cc21	3.95%	-2.57%	-1.89%	1.03%	1.06%	0.44%	1.52%	-2.33%	0.6%	0.65%	0.93%	-0.49%	0%	1.82%	4.54%	3.2%	2.58%	1.71%	4.92%	8.21%
CCn1cc(-c2ccnc3[nH]ccc23)c(-c2cccc(NC(=O)Nc3ccc(OCc4ccccc4)cc3)c2)n1	-0.76%	-3.33%	-4.16%	-0.66%	0.08%	-0.3%	1.17%	2.47%	-1.05%	-0.21%	-4.04%	-0.83%	-0.59%	9.36%	-1.27%	1.99%	-6.8%	4.3%	5.23%	-4.18%
COc1ccc(-c2cc3c(N)ncnc3o2)cc1	-1.89%	-1.58%	1.06%	-1.98%	-0.52%	-0.57%	0.07%	-0.47%	-0.47%	9.34%	0.27%	0.92%	-0.08%	4.9%	14.2%	-1.6%	-3.79%	-0.63%	6.4%	-2.31%
N#Cc1c(NC(=O)c2ccc(F)cc2)sc2c1CCCC2	0.08%	-1.47%	-1.93%	1.06%	0.48%	1.32%	-1.48%	-4.06%	1.29%	-0.62%	-1.09%	0.33%	0%	0.61%	1.89%	5.73%	4.51%	1.94%	4.15%	2.43%
Nc1ncc(-c2cccc(S(N)(=O)=O)c2)c2scc(-c3ccc(F)c(Cl)c3)c12	3.12%	-2.06%	-3.1%	4.44%	8.82%	1.02%	3.18%	7.12%	1.6%	-0.6%	-4.57%	-1.05%	0.43%	9.52%	3.4%	-2.46%	-3.58%	3%	5.65%	7.15%
CCn1c(-c2nonc2N)nc2ccccc21	1.22%	-2.61%	-2.83%	3.75%	1.82%	3.37%	3.25%	7.06%	0.95%	0.28%	1.74%	13.1%	-0.24%	0.89%	-1.31%	-3.92%	-1.19%	2.35%	-1%	2.9%

— ChEMBL document CHEMBL1961873, “Compounds: GSK PKIS; Assays: Nanosyn kinase panel” (2012)
